The values below come from PubChem BioAssay (Tox21).

Inconclusive results are not listed. Entries that show only a call come without a potency. Active and inactive are the calls of the source. Calls come from the whole dose curve; as a rule, active = well fitted activation curve with a large enough effect in the signal ratio in the repeat runs (not every such curve was filed as active); inconclusive = weak or mixed curves, or effect the other way; inactive = no such curve, though single readings can be large or run the other way; the % refers to the signal ratio.

Glucocorticoid receptor (Homo sapiens), sequence (P04150 whole entry, looked up): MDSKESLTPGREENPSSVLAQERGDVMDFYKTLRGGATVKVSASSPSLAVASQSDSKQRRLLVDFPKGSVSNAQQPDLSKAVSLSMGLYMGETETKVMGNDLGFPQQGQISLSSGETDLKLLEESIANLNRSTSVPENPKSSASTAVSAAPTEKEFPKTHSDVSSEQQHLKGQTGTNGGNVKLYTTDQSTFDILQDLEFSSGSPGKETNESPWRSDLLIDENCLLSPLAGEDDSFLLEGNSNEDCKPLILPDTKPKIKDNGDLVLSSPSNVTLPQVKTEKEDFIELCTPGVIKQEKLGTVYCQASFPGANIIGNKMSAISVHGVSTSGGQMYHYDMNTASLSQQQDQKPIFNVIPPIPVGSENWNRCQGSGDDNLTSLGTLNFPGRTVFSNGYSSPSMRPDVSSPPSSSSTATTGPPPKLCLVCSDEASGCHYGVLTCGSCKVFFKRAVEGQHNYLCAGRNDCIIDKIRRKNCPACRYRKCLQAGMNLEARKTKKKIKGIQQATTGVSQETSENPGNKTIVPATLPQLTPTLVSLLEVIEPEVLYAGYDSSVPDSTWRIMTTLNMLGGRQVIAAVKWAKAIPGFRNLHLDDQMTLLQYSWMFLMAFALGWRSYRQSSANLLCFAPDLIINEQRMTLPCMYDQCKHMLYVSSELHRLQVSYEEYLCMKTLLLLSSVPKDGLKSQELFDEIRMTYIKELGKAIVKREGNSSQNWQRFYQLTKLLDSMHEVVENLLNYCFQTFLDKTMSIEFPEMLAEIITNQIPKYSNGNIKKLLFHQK

In the experiment the target is Glucocorticoid receptor (Homo sapiens) (UniProt P04150). The experiment is described as follows: qHTS assay to identify small molecule agonists of the glucocorticoid receptor (GR) signaling pathway (AID 720691). The settings on record: GR-bla HeLa, beta-lactamase reporter ratio, 18 h; series mostly up to 62.4 µM. An excerpt:
U.S. Tox21 Program National Center for Advancing Translational Sciences [NCATS] NIH Chemical Genomics Center [NCGC] U.S. Environmental Protection Agency [EPA] National Institutes of Environmental Health Sciences [NIEHS] National Toxicology Program [NTP] U.S. Food and Drug Administration [FDA] Tox21 Assay Overview: The Glucocorticoid receptor (GR) is one of the members of the nuclear receptor family of ligand-dependent transcription factors. GR plays a critical role in carbohydrate, protein and lipid metabolisms and programmed cell death. CellSensor GR-bla HeLa cell line (Invitrogen) contains a beta-lactamase reporter gene under the control of the glucocorticoid response element stably integrated into HeLa cells, a cervical cancer cell line that expresses glucocorticoid receptor. The activation of the reporter gene under culture conditions can be detected by fluorescence intensity. This cell line has been used to screen the Tox21 10K compound library and to identify the compounds that activate the GR signaling.
Tox21 Assay Protocol Summary: The GR-bla HeLa cells were dispensed at 1500 cells/6 ul/well in 1536-well black wall/clear bottom plates using a Multidrop Combi (ThermoFisher Scientific, Waltham, MA) dispenser. After the assay plates were incubated at a 37 C/5% CO2 incubator for 4 hours, 23 nL of compounds dissolved in DMSO, positive controls or DMSO only was transferred to the assay plate by a pintool station (Kalypsys, San Diego, CA). The plates were incubated at 37 C for 18 hours. After 1 uL of LiveBLAzerTM B/G FRET substrate was added using a Flying Reagent Dispenser (Aurora Discovery, San Diego, CA), the plates were incubated at room temperature for 2 hours, and fluorescence intensity was measured by an Envision plate reader (PerkinElmer, Shelton, CT).
As for `CCOc1cccc(C2(N3CCN(c4ccccc4)CC3)CCC(C)CC2)c1` (stereo not given), the Potency entry is “inactive”. In the case of `CC(C)C1(C)N=C(c2ncccc2C(=O)O)NC1=O` (stereo not given), the Potency result is “inactive”.

For `CC(C)c1ccc(NC(=O)N(C)C)cc1`, the Potency result was “inactive”. Under `Cc1ccc(N)c(C)c1` stands “inactive”. Take `Oc1cccc(Cl)c1`: the Potency result is “inactive”. In the case of `O=C(O)C(Cl)(Cl)Br`, the Potency result was “inactive”. In the case of `NP(N)(=O)NC(=O)c1ccc(F)cc1`, the Potency entry is “inactive”.

In the case of `CN1CC[C@]23c4c5ccc(O)c4O[C@H]2[C@@H](O)CC[C@H]3[C@H]1C5`, the Potency result was “inactive”. Under `C=CCc1ccc(OC(=O)Cc2ccccc2)c(OC)c1` stands “inactive”; under `COc1ccccc1N1CCNCC1`, “inactive”; under `CC(C)c1ccc(OP(=O)(Oc2ccc(C(C)C)cc2)Oc2ccc(C(C)C)cc2)cc1`, “inactive”. For the molecule `OC[P+](CO)(CO)CO`, the Potency entry is “inactive”. Regarding `CCC1CCC(=O)O1` (stereo not given), the Potency entry is “inactive”. Under `CC[N+]1(C)CCCC(OC(=O)C(O)(c2ccccc2)c2ccccc2)C1` (stereo not given) stands “inactive”; under `Cc1cnc(C2=NC(C)(C(C)C)C(=O)N2)c(C(=O)O)c1` (stereo not given), “inactive”; under `CCCC[N+]1(C)[C@@H]2CC(OC(=O)[C@H](CO)c3ccccc3)C[C@H]1[C@@H]1O[C@@H]12` (stereo not given in full), “inactive”. In the case of `ClCc1ccccc1Cl`, the Potency result was “inactive”. Under `C=C(C)C(=O)OCCCCOC(=O)C(=C)C` stands “inactive”.

Turning to `CC(C)(C)NCC(O)c1cc(Cl)c(N)c(C(F)(F)F)c1` (stereo not given), the Potency result was “inactive”.

Turning to `C=CCc1ccccc1O`, the Potency result was “inactive”. For `CC(Oc1cccc(Cl)c1)C(=O)O` (stereo not given), the Potency entry was “inactive”. `CC(Cc1ccccc1)NCc1ccccc1Cl` (stereo not given): the Potency entry was “inactive”. As to `CC(Oc1cc(Cl)c(Cl)cc1Cl)C(=O)O` (stereo not given), the Potency entry was “inactive”.

On to `CN(C)C(=O)Nc1cccc(OC(=O)NC(C)(C)C)c1`, for which the Potency entry is “inactive”.

Take `Nc1ccc2c(c1)Cc1ccccc1-2`: the Potency entry was “inactive”. The entry for `C=CCOC(=O)C(C)(C)OC(=O)c1cc(-n2c(=O)cc(C(F)(F)F)n(C)c2=O)ccc1Cl` is “inactive”; for `C=C(Cl)Cl` it is “inactive”; for `CON(C)C(=O)Nc1ccc(Cl)cc1` it is “inactive”. Consider `O=C1NC(=O)C(=O)C(=O)N1`, for which the Potency entry was “inactive”.

As for `C=CC(=O)OCC`, the Potency entry is “inactive”.

Consider `COP(=O)(OC)OC(Br)C(Cl)(Cl)Br` (stereo not given), for which the Potency entry is “inactive”. As to `Cc1ccccc1`, the Potency result was “inactive”. With `CCCCCl`, the Potency entry is “inactive”. Under `COC(=O)Cc1ccccc1` stands “inactive”.

In the case of `CC(C)(C)OOC(C)(C)CCC(C)(C)OOC(C)(C)C`, the Potency result was “inactive”.

For `CCOC(=O)C1OC1(C)c1ccccc1` (stereo not given), the Potency result was “inactive”. Under `Nc1ccccc1C(=O)OCCc1ccccc1` stands “inactive”; under `O=C(NC(=O)c1cc(F)c(F)cc1Cl)Nc1cc(F)ccc1N1CCC(C(=O)O)CC1`, “inactive”; under `O=C(N/N=C/c1ccc([N+](=O)[O-])o1)c1cc([N+](=O)[O-])cc([N+](=O)[O-])c1O`, “inactive”.

With `O=C(O)c1cc(I)cc(I)c1I`, the Potency result was “inactive”.
